Assay outcomes (PubChem)
This excerpt belongs to a sample that is enriched for hits.
Peg3 imprint – qHTS Assay for Compounds that Induce Erasure of Genomic Imprints; mouse ES Peg3-LacZ reporter, beta-gal luminescence, 40 h; Potency, µM (doses to about 60.7 µM), without a hit: at the top dose activity change, positive = activation, hits mostly activators; 0.02% of 110,000 active; note: potency is the fitted concentration of half-maximal effect
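Imprint erasure is scored as LacZ activity from the silenced maternal Peg3 allele in feeder-free female ES cells cultured 40 h with LIF. Luminescence is normalized to in-plate negative controls and fitted to the Hill equation.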
CRE Fsk mod – Cell signaling CRE-BLA (Fsk stim). Potency, µM (highest dose often 38.2 µM), for the others: at the top dose activity change, negative = inhibition, most hits filed as activators. CHO CRE-bla reporter (cAMP response element driving beta-lactamase), forskolin EC10, beta-lactamase ratio. 2.5% of 71,000 active; active = well fitted activation curve with a large enough effect in the signal ratio, with a control signal flat, not every such curve was filed as active; inconclusive = small, poorly fitted or top-dose-only effect, or effect the other way, or a change in a side signal; the % refers to the signal ratio; note: potency is the fitted concentration of half-maximal effect; % of control where 0% means no effect
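Using CellSensor CRE-bla CHO cells in Opti-MEM with 0.5% dialyzed FBS, compounds were titrated with EC10 NKH 477 for 3 h at 37 °C. CCF4 ratio (460/530 nm) gave %Activity; AC50 derived.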
IkB sig inh – IkB Signaling. ABC-DLBCL IkBa-CBG/CBR dual luciferase ratio, 4 h; response scale: scaled: untreated 0%, proteasome inhibitor 100%. Potency, µM (top dose mostly 57.1 µM), without a hit: top-dose IkBa stabilization activation. 0.04% of 110,000 active; active = well fitted curve in the direction sought with a large enough effect in the signal ratio, not every such curve was filed as active; inconclusive = small, poorly fitted or top-dose-only effect, or a change in a side signal; the % refers to the signal ratio;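 note: potency is the fitted concentration of half-maximal effect; the direction sought is a rising ratio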
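In this assay, an IκBα–CBG68 fusion accumulates when IKK-driven degradation is blocked; native CBR normalizes for cell number. OCI-Ly3 cells were treated 4 h with compound and doxycycline, then green and red light read after Chroma-Glo addition.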
Epigenetic mod – qHTS Assay for Epigenetic Modulators. mouse C127i GFP locus derepression, cytometry, 30 h. Potency, µM (highest dose often 46.1 µM), for the others: top-dose GFP derepression (activation). 0.09% of 68,000 active. AID 597, 2007; note: % of control where 0% means no effect
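Derepression screen: silenced CMV-GFP reporter in murine C127i cells, 30 h compound incubation at 37 C, washed cells imaged by laser-scanning cytometer to enumerate GFP-expressing objects of 20 to 120 um.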
HBB splicing – qHTS Assay for Modulators of Hemoglobin Beta Chain Splicing. HBB splicing reporter cell assay, activation; EGFP reporter with mutant IVS2-654 intron; response scale: normalised to 500 nM splice-correcting PNA. Potency, µM (highest dose often 46.1 µM), without a hit: at the top dose activation, usual class: activators. 0.06% of 65,000 active. AID 925, 2007; note: potency is the fitted concentration of half-maximal effect; 0% is about no effect
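HeLa cells stably expressing EGFP interrupted by mutant beta-globin intron 2 (IVS2-654), 500/well in 2% FCS. Treated with compound for 2 days at 37C. Splicing correction scored as total well GFP intensity (488 nm excitation, 500-520 nm emission); 500 nM antisense PNA served as control.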
Active calls of the source: *; [ ] = dose if it differs, or a comment. Unless noted, calls come from the whole dose curve; as a rule, active = well fitted curve in the direction sought with a large enough effect; inconclusive = small, poorly fitted or top-dose-only effect, or another doubt; inactive = no such curve, though single readings can be large; an effect the other way counts as inactive or inconclusive.

How did COC(=O)[C@H]1[C@@H]2C[C@H]3c4[nH]c5ccccc5c4CCN3C[C@@H]2CC[C@@H]1O do in these assays?
CRE Fsk mod: -10%; IkB sig inh: 0%[11.4 µM]; Epigenetic mod: 2%[9.22 µM]

How did Cc1nc2ccccc2c2oc(C(=O)N3CCc4ccccc4C3)cc12 do in these assays?
Peg3 imprint: -32%; CRE Fsk mod: inconclusive; IkB sig inh: inconclusive; Epigenetic mod: -2%; HBB splicing: -1%

How did CCOC(=O)C1CCC(CN(Cc2ccc(Cl)cc2)S(=O)(=O)c2cc(Cl)cc(Cl)c2)CC1 (centres undefined) do in these assays?
Peg3 imprint: -16%[10.9 µM]; IkB sig inh: 0%

How did COc1ccccc1NC(=O)CSc1nnc(-c2ccccn2)n1Cc1ccco1 do in these assays?
Peg3 imprint: -10%; CRE Fsk mod: 10µM*; IkB sig inh: -4%; Epigenetic mod: 0%; HBB splicing: -2%

What do the screens show for `CC(CNc1nc2ccccc2c2nc(-c3ccccc3)nn12)c1ccccc1` (centres undefined)?
Peg3 imprint: 3%[10.9 µM]; IkB sig inh: 2%

What do the screens show for `Fc1ccccc1N1CCN(c2c3c(nc4nncn24)CCC3)CC1`?
Peg3 imprint: -17%[10.9 µM]; IkB sig inh: inconclusive

Results for CC(C)c1cccc2nc3c(c([Si](C)(C)C)c12)Cn1c-3cccc1=O ?
Peg3 imprint: -25%; CRE Fsk mod: 13µM*; HBB splicing: 0%

What do the screens show for `CCCCCCNc1cc2n(c(=O)n1)CCc1cc(OC)c(OC)cc1-2`?
Peg3 imprint: -14%; CRE Fsk mod: 2µM*; IkB sig inh: -4%; Epigenetic mod: 2%; HBB splicing: -2%[57.5 µM]

How did Cc1cc2c(cc(C(=O)OCC(=O)NCc3cccs3)n2C(C)C)o1 do in these assays?
Peg3 imprint: -11%; CRE Fsk mod: 10µM*; IkB sig inh: inconclusive; Epigenetic mod: -1%; HBB splicing: 0%[57.5 µM]

What do the screens show for `COc1ccccc1NC(=O)CSc1nccc(=O)[nH]1`?
Peg3 imprint: -13%; CRE Fsk mod: 0.5µM*; IkB sig inh: -4%; Epigenetic mod: 0%; HBB splicing: 0%

What do the screens show for `Cc1ccccc1NC(=O)Cn1c(=O)n(Cc2ccco2)c(=O)c2cccnc21`?
Peg3 imprint: -4%[10.9 µM]; IkB sig inh: 1%

What do the screens show for `c1ccc(CN2CCN(c3nc4ccccc4n4cnnc34)CC2)cc1`?
Peg3 imprint: -17%; CRE Fsk mod: 13µM*; IkB sig inh: -3%; Epigenetic mod: 7%; HBB splicing: 0%

What do the screens show for `Cc1nnc2n(C3CCCCC3)c(=O)c3c4c(sc3n12)COC(C)(C)C4`?
Epigenetic mod: -2%[20.6 µM]

Results for CCc1ccc(C2C(C(=O)Nc3ccc(Cl)cc3)=C(C)Nc3ncnn32)cc1 (centres undefined) ?
Peg3 imprint: 15%[10.9 µM]; IkB sig inh: 0%

Results for O=c1c(NCCc2ccc(Cl)cc2)nccn1-c1ccccc1 ?
Peg3 imprint: -7%[10.9 µM]; IkB sig inh: 1%

How did CCOc1ccc(Br)cc1C1NC(=O)c2c(sc3c2CCN(C)C3)N1 (centres undefined) do in these assays?
Peg3 imprint: -7%[10.9 µM]; IkB sig inh: 3%

Results for CN1CCN(c2ncc3nc(-c4ccc(Cl)cc4)c(=O)n(CCC#N)c3n2)CC1 ?
CRE Fsk mod: inconclusive; IkB sig inh: -6%[11.4 µM]; Epigenetic mod: 2%[9.22 µM]; HBB splicing: 0%

How did CC(C)Oc1ccc(CNC(=O)C2=Cc3ccccc3OC2)cc1 do in these assays?
Peg3 imprint: -4%[10.9 µM]; IkB sig inh: inconclusive

Results for CN1CCc2c(sc3c2C(=O)NC(c2ccco2)N3)C1 (centres undefined) ?
Peg3 imprint: 10%; CRE Fsk mod: 13µM*; IkB sig inh: 1%; Epigenetic mod: -4%; HBB splicing: 3%[1.84 µM]

How did CCOC(=O)C1CCN(C(c2cccs2)c2sc3nc(C)nn3c2O)CC1 (centres undefined) do in these assays?
Peg3 imprint: -8%; CRE Fsk mod: 6.3µM*; IkB sig inh: inconclusive; HBB splicing: -1%

What do the screens show for `COc1ccc(OC)c(-c2cc(C(=O)Nc3c(C)nn(Cc4ccccc4Cl)c3C)no2)c1`?
Peg3 imprint: -24%; CRE Fsk mod: 2.5µM*; IkB sig inh: 0%; Epigenetic mod: -1%; HBB splicing: -2%

Results for COc1cccc2sc(Nc3nnc(-c4ccccc4Cl)o3)nc12 ?
Peg3 imprint: -49%; CRE Fsk mod: 5µM*; IkB sig inh: inconclusive; HBB splicing: -2%

How did COc1ccc(CNc2nc(-c3cccnc3)nc3ccccc23)c(OC)c1 do in these assays?
Peg3 imprint: -25%; CRE Fsk mod: 3.2µM*; IkB sig inh: -1%[11.4 µM]; Epigenetic mod: -2%[9.22 µM]; HBB splicing: 1%

What do the screens show for `Cn1c(C(=O)NC2CCCCC2)cc2c(=O)n(C)c3ccccc3c21`?
Peg3 imprint: -10%; CRE Fsk mod: inconclusive; IkB sig inh: 0%; HBB splicing: 0%

Results for O=C(CN1C(=O)CCSc2ccccc21)Nc1ccc(C(F)(F)F)cc1 ?
Peg3 imprint: -7%[10.9 µM]; IkB sig inh: inconclusive

How did O=S1(=O)Nc2c(ccc3cccnc23)-c2ccccc21 do in these assays?
Peg3 imprint: -32%; CRE Fsk mod: inconclusive; IkB sig inh: 0.79µM*; Epigenetic mod: 0%; HBB splicing: 5%[1.84 µM]

How did COc1ccc2[nH]c3nc(SCc4nnc(-c5ccccc5)o4)nnc3c2c1 do in these assays?
Peg3 imprint: -16%; CRE Fsk mod: 4µM*; IkB sig inh: 1%; Epigenetic mod: 1%; HBB splicing: -4%

Results for CCOc1ccc(OC(=O)c2sc3ncn(Cc4cccc(F)c4)c(=O)c3c2C)cc1 ?
Peg3 imprint: -4%[10.9 µM]; IkB sig inh: inconclusive

What do the screens show for `C=CCn1c(N)c(C(=O)OC(C)CC)c2nc3ccccc3nc21` (centres undefined)?
Peg3 imprint: -5%; CRE Fsk mod: 13µM*; IkB sig inh: 0%; Epigenetic mod: 2%; HBB splicing: -3%[0.369 µM]

Results for COc1cc2c(cc1OC)-c1cc(OCCN3CCOCC3)nc(=O)n1CC2 ?
Peg3 imprint: 3%; CRE Fsk mod: 7.9µM*; IkB sig inh: -2%; Epigenetic mod: -1%; HBB splicing: 2%[1.84 µM]
